# Whole data set: some 33,000 sequences, median “E-score (-0.5 to 0.5)” near -0.056, cut for the highest 2% near 0.38. The sample holds the highest values, similar sequences and a random draw of the others, so the mix is not that of the screen.
# Biological target: Stb4 (UniProt P50104)
# Assay: PBM E-score (8-mer binding enrichment) (E-score (-0.5 to 0.5)); higher = stronger / more preferred TF binding
# Conditions: protein concentration: 200 nM; construct: GST-DNA-binding domain
# Procedure: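 Universal 'all 10-mer' protein binding microarrays (Agilent AMADID 015681) probed with GST-tagged S. cerevisiae TFs (full-length or DBD) made by in vitro transcription/translation (PURExpress), about 100-200 nM. Bound TF was detected with fluorescent anti-GST. Each ungapped 8-mer (which stands for itself and its reverse complement) is scored by the PBM enrichment score (E-score), a modified Wilcoxon-Mann-Whitney statistic from -0.5 to +0.5, computed with the Universal PBM Analysis Suite. Scale: above 0.35 generally sequence-specific binding.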
# Chain of UniProt P50104 (P50104 whole entry): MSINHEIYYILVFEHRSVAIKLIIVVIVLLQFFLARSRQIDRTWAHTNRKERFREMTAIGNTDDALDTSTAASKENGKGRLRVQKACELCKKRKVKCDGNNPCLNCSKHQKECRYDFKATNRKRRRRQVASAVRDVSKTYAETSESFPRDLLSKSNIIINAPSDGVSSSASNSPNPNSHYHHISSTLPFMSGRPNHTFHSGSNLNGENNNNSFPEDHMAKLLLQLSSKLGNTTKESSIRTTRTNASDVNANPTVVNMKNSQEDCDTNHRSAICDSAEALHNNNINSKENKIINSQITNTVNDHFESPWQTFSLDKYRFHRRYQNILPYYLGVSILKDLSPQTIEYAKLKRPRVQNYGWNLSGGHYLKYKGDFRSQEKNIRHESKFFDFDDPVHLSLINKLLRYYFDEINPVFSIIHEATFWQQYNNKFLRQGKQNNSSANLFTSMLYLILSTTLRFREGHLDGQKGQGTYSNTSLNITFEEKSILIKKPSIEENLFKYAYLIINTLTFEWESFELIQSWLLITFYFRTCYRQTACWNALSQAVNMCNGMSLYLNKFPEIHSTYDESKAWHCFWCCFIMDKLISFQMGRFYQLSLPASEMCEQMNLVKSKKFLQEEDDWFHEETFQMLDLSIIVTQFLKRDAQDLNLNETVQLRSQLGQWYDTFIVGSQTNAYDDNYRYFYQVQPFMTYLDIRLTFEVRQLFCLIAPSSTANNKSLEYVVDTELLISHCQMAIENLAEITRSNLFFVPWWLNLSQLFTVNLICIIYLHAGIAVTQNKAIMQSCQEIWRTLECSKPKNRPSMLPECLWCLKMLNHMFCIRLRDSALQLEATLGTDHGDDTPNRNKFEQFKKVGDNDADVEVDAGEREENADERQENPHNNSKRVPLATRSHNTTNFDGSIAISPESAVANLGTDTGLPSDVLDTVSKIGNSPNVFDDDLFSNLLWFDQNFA
row,Sequence,PBM E-score
1,ATAAGCGA,0.0555
2,CAGAGTGA,-0.0625
3,AAATTGTG,-0.295
4,ACATCCAG,-0.261
5,CCCGAGCG,0.43
6,TGGATAAA,0.027
7,ATCGGATA,0.467
8,ATGCCGAG,0.423
9,CCCGGGAA,0.355
10,CACGGAGA,0.14
11,ATTCTTTC,-0.0171
12,CCAAGTAC,-0.196
13,ATAGCCTC,-0.00394
14,CTACGAGC,-0.133
15,GAAATAGC,0.0755
16,GAGACGCA,0.0275
17,CCCGGACC,0.26
18,CACCGAAG,0.228
19,CCTATCCC,0.176
20,CGCCTGCC,-0.0366
21,AATTCGTA,0.0882
22,GCCCCGGA,0.385
23,ATTCGGAG,0.324
24,ACGCTCGA,-0.198

row,Sequence,PBM E-score
1,GTCGGGTA,0.445
2,CTATTCAG,-0.288
3,GAATACCC,0.341
4,ATAGCTTA,-0.106
5,ACCTCTAC,-0.0322
6,CTGCTAAC,-0.0715
7,GCAAAAAA,0.137
8,CCGGATAA,0.452
9,TCGGGGCA,0.226
10,ACGAGGCC,-0.0545
11,CTGCTCGC,-0.0171
12,CTTCGGGC,0.291
13,AAATCCGG,0.332
14,ACATCCGT,0.348
15,ATGTTCCA,-0.0991
16,ATCCGACC,0.425
17,AAATTCGC,0.0337
18,CCCCCGAC,0.175
19,GGACGGCC,-0.028
20,TCGAGCCA,-0.204
21,AGGATACG,-0.23
22,CAGTTCCG,0.364
23,GGCCGAGA,0.347
24,GATAGTTA,0.0424

row,Sequence,PBM E-score
1,AGCTCGGC,0.412
2,ACTCATCT,-0.224
3,AGAGGGCA,-0.289
4,ATTGGTTC,0.0474
5,CGTGCTTA,-0.0565
6,ATGATCCG,0.397
7,GTTTCGTA,0.128
8,CCCCATCA,-0.137
9,CCCGAGGC,0.388
10,ACCTCGGC,0.415
11,CCGTTCCG,0.431
12,AGTAGGGG,0.0719
13,TCCGAGGA,0.453
14,CCGAGTAA,0.345
15,ATCGGAAA,0.424
16,CCGAGATA,0.405
17,GCGAGCCC,-0.0138
18,CTCGGCTC,0.422
19,AGAGGATG,-0.0042
20,CTCTTTGA,-0.285
21,CCGAACCG,0.447
22,TCAGCCGA,0.385
23,CACGGATA,0.385
24,ACCCGAGA,0.472

row,Sequence,PBM E-score
1,GGTCGGGA,0.368
2,AGGAAGGA,-0.282
3,AAGCCGAT,0.299
4,ACGGCTAG,0.12
5,CGCCGAAG,0.372
6,CCCGAAGA,0.403
7,GCACGGAA,0.327
8,ACTCGGCC,0.232
9,CTGATGTC,0.0602
10,AGACCGTG,-0.0481
11,GTCAAAAC,-0.0364
12,GGGTCGAC,0.0843
13,CCAGCCGA,0.322
14,CCCTGCTA,-0.236
15,ACGAAGAA,-0.0766
16,AATGCCGT,0.277
17,CTCTCGAC,-0.293
18,GTCCTCCA,-0.138
19,TATGACGA,-0.111
20,AATGCGAA,0.0466
21,AAGTCGGG,0.306
22,CTTTCTGA,-0.25
23,ATACCCAA,-0.0395
24,CTATCGAG,-0.194

# Reference: the supplement of paper PMC3334620
